Here are results for 27 molecules from PubChem BioAssay (Tox21).

Values without a mark were called inactive. Results filed as inconclusive are left out. Calls of active or inactive are those of the source. Unless noted, calls come from the whole dose curve.

The target in experiment [1] is Thyrotropin receptor (Homo sapiens) (UniProt P16473). Nature of the experiment: qHTS assay to identify small molecule agonists of the thyroid stimulating hormone receptor (TSHR) signaling pathway (AID 1224843). Note: nearly all actives have a fitted effect of over 45% in size. An outline of the steps:
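Cell line HEK293 with TSHR; density 800/well. Exposure 30 min RT. Readout HTRF cAMP (cAMP-d2/anti-cAMP-cryptate), 1 h RT before reading.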

A short description of experiment [2]: qHTS assay to identify small molecule agonists of the hypoxia (HIF-1) signaling pathway - cell viability counter screen (AID 1224844). Note: nearly all actives have a fitted effect of over 50% in size. Note: potency is the fitted concentration of half-maximal effect. Summed up: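 Multiplexed with the HRE beta-lactamase assay, this viability read used CellTiter-Glo luminescence (30 min, RT) on HRE-bla ME-180 cells treated 17 hrs with compounds in 0.5% dialyzed FBS medium.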
A short description of experiment [3]: qHTS assay to identify small molecule agonists of H2AX (AID 1224845; active = well fitted activation curve with a large enough effect in the signal ratio in the repeat runs, not every such curve was filed as active; the % refers to the signal ratio). An outline of the steps: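 Wild-type CHO-K1 cells plated overnight, then exposed 3 hr at 37C to compounds at 15 concentrations (0.76% DMSO). Lysed, then HTRF anti-pH2AX(S139)-cryptate/anti-H2AX-d2 detection after 24 hr at room temperature; emissions 665 and 620 nm.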
Experiment [4] in a line: qHTS assay to identify small molecule agonists of the hypoxia (HIF-1) signaling pathway (AID 1224846; active = well fitted activation curve with a large enough effect in the signal ratio in the repeat runs, not every such curve was filed as active; the % refers to the signal ratio). An outline of the steps: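 Hypoxia-pathway activation was scored as increased beta-lactamase from an HRE-controlled reporter in ME-180 cells; plated at 2,000 cells per well with 0.5% dialyzed FBS, they were exposed 17 hrs to compounds and then given CCF4-AM.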
The nature of experiment [5]: qHTS assay to identify small molecule agonists of H2AX - cell viability counter screen (AID 1224847). Note: top concentration of the series differs between compounds; nearly all actives have a fitted effect of over 30% in size. Summed up:
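Counter-screen for viability: CellTiter-Glo ATP luminescence read after 3 h compound treatment (15-point titration, 0.76% DMSO final) of CHO-K1 cells at 37C, with 30 min room-temperature reagent incubation.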

Experiment [6] in a line: qHTS assay to identify small molecule antagonists of the estrogen related receptor (ERR) signaling pathway from Tox21 library (AID 1224848; active = well fitted curve in the direction sought with a large enough effect in the repeat runs; an effect the other way counts as inactive or inconclusive; note: nearly all actives have a fitted effect of over 50% in size; note: potency is the fitted concentration of half-maximal effect). Summed up: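 Screening used an ERR reporter line supplied by NTP, exposed for 18 h at 37 C to library compounds delivered in DMSO. Signal was luciferase luminescence developed with ONE-Glo at room temperature for 30 min.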
The nature of experiment [7]: qHTS assay to identify small molecule agonists of the estrogen related receptor (ERR) signaling pathway from Tox21 library (AID 1224849). Note: nearly all actives have a fitted effect of over 15% in size. Conditions: ERR reporter cell line, ONE-Glo luciferase, 18 h; at 92.4 µM (top of the series) unless noted. An outline of the steps: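 Six hours post-seeding at 37 C/5% CO2, ERR cells receive DMSO-solubilised compounds; after 18 h at 37 C, ONE-Glo reagent is applied and luminescence recorded.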

Experiment [8] can be described thus: qHTS RealTime-Glo MT Cell Viability Assay in HepG2 cells - 24 hour (AID 1224867; active = well fitted curve in the direction sought with a large enough effect in the repeat runs; an effect the other way counts as inactive or inconclusive; note: nearly all actives have a fitted effect of over 50% in size). An outline of the steps:
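Tox21 10K library screened in qHTS format on HepG2 cells carrying RealTime-Glo reagents. Compounds were added after a 5 h preincubation, and the luminescent signal from continuous culture was measured repeatedly during 40 h treatment.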

The nature of experiment [9]: qHTS RealTime-Glo MT Cell Viability Assay in HEK293 cells - 32 hour (AID 1224868; active = well fitted curve in the direction sought with a large enough effect in the repeat runs; an effect the other way counts as inactive or inconclusive; note: top concentration of the series differs between compounds; nearly all actives have a fitted effect of over 50% in size). An outline of the steps:
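Luminescence generated by NanoLuc from substrate produced by living HEK293 cells served as the viability signal. Each value reflects the reading at its stated time point during continuous 40 h compound exposure at 37 C.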

The nature of experiment [10]: A CellTox Green Cytotoxicity Assay to monitor cytotoxicity in HEK293 cells - 0 hour (AID 1224869; active = well fitted curve in the direction sought with a large enough effect in the repeat runs; an effect the other way counts as inactive or inconclusive; note: nearly all actives have a fitted effect of over 50% in size). An outline of the steps: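 Seeding of HEK293 cells together with cytotoxicity dye preceded a 5 h incubation at 37 C/5% CO2. Test compounds in DMSO were then added and fluorescence monitored across 40 h.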
% is set by controls: 0 for no effect and ±100 for the full control effect.

Thyrotropin receptor (Homo sapiens), sequence (P16473 whole entry, looked up): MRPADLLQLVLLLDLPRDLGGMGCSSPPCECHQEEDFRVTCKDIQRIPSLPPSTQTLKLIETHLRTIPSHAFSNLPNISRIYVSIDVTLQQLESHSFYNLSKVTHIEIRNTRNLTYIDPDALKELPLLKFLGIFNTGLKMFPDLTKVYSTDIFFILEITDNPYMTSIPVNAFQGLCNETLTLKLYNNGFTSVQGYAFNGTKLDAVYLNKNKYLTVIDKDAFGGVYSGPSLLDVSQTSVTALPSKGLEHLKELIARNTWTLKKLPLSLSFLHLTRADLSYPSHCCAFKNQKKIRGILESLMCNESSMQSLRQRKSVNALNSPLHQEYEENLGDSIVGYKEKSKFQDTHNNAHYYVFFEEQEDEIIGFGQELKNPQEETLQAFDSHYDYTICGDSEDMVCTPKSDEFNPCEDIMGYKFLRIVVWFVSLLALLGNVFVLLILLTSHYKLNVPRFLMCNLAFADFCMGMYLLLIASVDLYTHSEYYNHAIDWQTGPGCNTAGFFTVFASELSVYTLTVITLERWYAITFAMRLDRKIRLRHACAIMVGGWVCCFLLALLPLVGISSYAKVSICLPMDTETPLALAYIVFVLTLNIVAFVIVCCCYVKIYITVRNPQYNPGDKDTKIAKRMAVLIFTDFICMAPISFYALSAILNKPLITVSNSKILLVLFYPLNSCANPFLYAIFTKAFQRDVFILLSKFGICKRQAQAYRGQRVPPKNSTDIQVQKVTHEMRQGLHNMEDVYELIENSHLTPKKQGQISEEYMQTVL

With `CCCCCCCCCCCCN1CCOCC1`, the Potency result in [1], in experiment [2], in experiment [3], in experiment [5], in experiment [6] and in [9] was “inactive” each time. The Potency result in experiment [10] is “inactive”. For the same molecule, the molecule was called inactive in experiment [4] and in [8]. For the same molecule, the activity change, positive = activation in [7] is -8.24%.
As to `O=C(O)CNc1ccccc1`, the Potency entry in experiment [1], in experiment [2], in experiment [3], in [5], in experiment [6] and in experiment [9] was “inactive” throughout. Moreover, the Potency entry in experiment [10] is “inactive”. The molecule was classed as inactive in [4] and in experiment [8]. Further, the activity change, positive = activation in experiment [7] was 8.78%.
On to `O=[N+]([O-])c1ccccc1CCO`, for which the Potency result in experiment [1], in experiment [2], in experiment [3], in experiment [5] and in [9] was “inactive” throughout. In addition, the outcome in experiment [4] and in experiment [8] was inactive.
For the molecule `O=[N+]([O-])c1cccc(I)c1`, the Potency entry in [1], in experiment [2], in experiment [3], in experiment [5], in experiment [9] and in experiment [10] was “inactive” throughout. The result in experiment [4] and in experiment [8] was inactive.
For `Cc1cc(C)n(CO)n1`, the Potency result in [1], in [2], in experiment [3], in [5] and in experiment [9] was “inactive” in each case. The result in [4] and in experiment [8] was inactive.
As for `O=C(Nc1ccccc1)c1cc([N+](=O)[O-])ccc1Cl`, the Potency result in experiment [1], in experiment [2], in [3], in [5], in [9] and in experiment [10] was “inactive” in each case. Besides, the call in [4] and in experiment [8] was inactive. Also, in [6], the Potency is 54.5 µM (active). The activity change, positive = activation in [7] was -35.1%.
`CCCCCCCCCC(C)C=O` (configuration not stated): the Potency entry in [1], in experiment [2], in [3], in experiment [5] and in experiment [9] was “inactive” throughout. Moreover, the molecule was called inactive in experiment [4] and in experiment [8].
Consider `O=C(O)c1ccccc1[N+](=O)[O-]`, for which the Potency result in [1], in experiment [2], in experiment [3], in experiment [5], in experiment [9] and in experiment [10] was “inactive” each time. Also, the call in experiment [4] and in experiment [8] was inactive.
On to `Nc1ccc(C(=O)Oc2ccccc2)c(O)c1`, for which the Potency result in [1], in experiment [2], in experiment [3], in experiment [5], in experiment [6] and in [10] was “inactive” throughout. The outcome in experiment [4] was inactive. The activity change, positive = activation in [7] was 83.9% [at 42.5 µM] (active).
With `CC(=O)Nc1cccc(N)c1`, the Potency result in experiment [1], in experiment [2], in [3], in [5], in experiment [6] and in experiment [9] was “inactive” throughout. In [10], the Potency result was “inactive”. Besides, the result in experiment [4] and in [8] was inactive. Besides, in [7], the activity change, positive = activation is -3.33%.
Regarding `CCCCCCCCCCCCCCCCCCCl`, the activation is -0.25% [at 8.39 µM] in [1] and 0.175% [at 7.01 µM] in [4]. The values for the activity change, negative = cytotoxicity in [2] and in [5] were 0.227% [at 6.97 µM] and 2.91% [at 14 µM], respectively. Moreover, the activation (H2AX phosphorylation) in experiment [3] is -0.95% [at 14 µM]. The activity, negative = inhibition in experiment [6] is 23.3% [at 8.39 µM]. Besides, in experiment [9], the activity change, negative = cytotoxic is -2.36% [at 6.97 µM].
Regarding `CCC(C)CCCC(C)(C)O` (configuration not stated), the Potency entry in [1], in experiment [2], in experiment [3], in experiment [5], in experiment [9] and in experiment [10] was “inactive” throughout. Moreover, the outcome in experiment [4] and in [8] was inactive.
On to `CC1(C)CC(=O)CC(C)(C)N1`, for which the Potency result in experiment [1], in experiment [2], in [3], in [5], in experiment [9] and in experiment [10] was “inactive” in each case. Further, the molecule was called inactive in [4] and in [8].
As to `CC(C)=CCCC(C)C=O` (configuration not stated), the Potency entry in experiment [1], in experiment [2], in [3], in experiment [5] and in experiment [9] was “inactive” each time. The result in experiment [4] and in experiment [8] was inactive.
Take `CCc1ccc2c(c1)C(=O)c1ccccc1C2=O`: the Potency entry in [1], in experiment [2], in experiment [3], in experiment [9] and in experiment [10] was “inactive” throughout. Moreover, the molecule was classed as inactive in experiment [4] and in [8].
In the case of `Cc1ccc(S(=O)(=O)NC(=O)NC2CCCC2)cc1`, the Potency result in experiment [1], in [2], in experiment [3], in [5], in [9] and in experiment [10] was “inactive” throughout. The molecule was classed as inactive in experiment [8].
With `CC(=O)Nc1ccccc1O`, the Potency result in [1], in [2], in experiment [3], in experiment [5], in [6] and in experiment [10] was “inactive” in each case. In addition, the activity change, positive = activation in [7] is -0.899%. For the same molecule, the molecule was classed as inactive in experiment [8].
Take `O=C(OCCN1CCOCC1)c1cccnc1Nc1cccc(C(F)(F)F)c1`: the Potency result in [1], in [2], in experiment [3] and in experiment [5] was “inactive” each time. For the same molecule, the result in experiment [8] was inactive.
On to `C1CCN(CN2CCCCC2)CC1`, for which the Potency entry in experiment [1], in experiment [2], in experiment [3], in [5] and in [10] was “inactive” each time. In addition, the outcome in experiment [4] and in experiment [8] was inactive.
In the case of `CCCCC(CC)COCCC#N` (configuration not stated), the Potency result in experiment [1], in [2], in [3], in [5], in [9] and in experiment [10] was “inactive” in each case. In addition, in experiment [4], the molecule was called inactive.
In the case of `CCCCCCOC(=O)c1ccccc1`, the Potency entry in experiment [1], in [3], in experiment [5], in experiment [6] and in experiment [10] was “inactive” throughout. For the same molecule, the Potency in [2] is 19.5 µM (active). For the same molecule, the activity change, positive = activation in experiment [7] is 5.95%.
In the case of `COc1cccc([C@H](O)C2CCN(CCc3ccc(F)cc3)CC2)c1OC`, the Potency result in [1], in [2], in [3], in experiment [5] and in experiment [10] was “inactive” each time. Moreover, the molecule was called inactive in experiment [4] and in [8].
In the case of `C=C[Si]1(C)O[Si](C)(C=C)O[Si](C)(C=C)O[Si](C)(C=C)O1` (configuration not stated), the Potency result in experiment [1], in [2], in experiment [3], in experiment [9] and in [10] was “inactive” in each case. Further, the outcome in [4] and in experiment [8] was inactive.
As to `CCc1ccc(C(=O)C(C)CN2CCCCC2)cc1` (configuration not stated), the Potency result in experiment [1], in experiment [2], in [3], in [5], in experiment [9] and in experiment [10] was “inactive” in each case. In addition, the call in [4] and in [8] was inactive.
Take `C[C@H](N)C(=O)N[C@@H](C)C(=O)NC1[C@H]2CN(c3nc4c(cc3F)c(=O)c(C(=O)O)cn4-c3ccc(F)cc3F)C[C@@H]12` (some centres not stated): the Potency result in [1], in experiment [2], in experiment [3], in experiment [5], in experiment [6] and in experiment [9] was “inactive” throughout. For the same molecule, the Potency entry in experiment [10] was “inactive”. For the same molecule, the result in [8] was inactive.
Turning to `CC(=O)OCC(=O)[C@@]1(O)CC[C@H]2[C@@H]3CCC4=CC(=O)C=C[C@]4(C)[C@@]3(F)[C@@H](O)C[C@@]21C`, the Potency result in experiment [1], in experiment [2], in experiment [3], in experiment [9] and in [10] was “inactive” each time. The result in experiment [4] and in [8] was inactive.
As for `CC1=CC(=C(c2ccc(N)cc2)c2ccc(N)cc2)C=CC1=N`, the activation in experiment [1] was 3.86% [at 8.39 µM]; in [4], 0.607% [at 7.01 µM]. Further, the results for the activity change, negative = cytotoxicity in experiment [2] and in experiment [8] were -15.8% [at 6.97 µM] and -2.94% [at 6.97 µM], respectively. In addition, the activation (H2AX phosphorylation) in experiment [3] was -3.22% [at 14 µM]. Also, the Potency in experiment [6] was 2.19 µM (active). Moreover, the activity change, positive = activation in [7] is -47.7% [at 8.39 µM].
